The nature of experiment [1]: qHTS assay to identify small molecule agonists of H2AX - cell viability counter screen (AID 1224847; calls by dose curve;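 note: wild-type CHO-K1 cells; top concentration of the series differs between compounds; nearly all actives have a fitted effect of over 30% in size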). The gist of the method: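 After overnight plating of 1000 CHO-K1 cells per well, a 15-concentration compound series was applied for 3 hr at 37C. Luminescence from CellTiter-Glo, read following 30 min at room temperature, reflected cell viability.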
Experiment [2] is described as follows: qHTS RealTime-Glo MT Cell Viability Assay in HEK293 cells - 32 hour (AID 1224868). Note: nearly all actives have a fitted effect of over 50% in size. Note: potency is the fitted concentration of half-maximal effect. In short, it runs like this: (§1)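 Assay medium contained NanoLuc luciferase plus cell-permeant prosubstrate, added with HEK293 cells at 600 cells/well. After 5 h at 37 C/5% CO2 compounds were added; plates stayed at 37 C for 40 h with serial luminescence reads.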
Background: qHTS replaces the single test concentration by a dilution series.

A short description of experiment [3]: A CellTox Green Cytotoxicity Assay to monitor cytotoxicity in HEK293 cells - 0 hour (AID 1224869). Note: nearly all actives have a fitted effect of over 50% in size. Note: potency is the fitted concentration of half-maximal effect. In short, it runs like this:
(§2)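 Cytotoxicity was tracked continuously in HEK293 cells by a DNA-binding dye excluded from viable cells. Compounds were transferred in DMSO 5 h after seeding; fluorescence was recorded at intervals up to 40 h.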

Experiment [4] in a line: qHTS RealTime-Glo MT Cell Viability Assay in HepG2 cells - 40 hour (AID 1224870). Note: nearly all actives have a fitted effect of over 50% in size. Note: potency is the fitted concentration of half-maximal effect. The gist of the method:
(§3)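 Real-time viability: cells seeded at 600 per well together with NanoLuc and cell-permeant prosubstrate, compounds added after 5 h incubation. Luminescence tracked at 0, 8, 16, 24, 32 and 40 h of exposure.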

The nature of experiment [5]: A CellTox Green Cytotoxicity Assay to monitor cytotoxicity in HEK293 cells - 40 hour (AID 1224871). Note: nearly all actives have a fitted effect of over 45% in size. Note: potency is the fitted concentration of half-maximal effect. In short, it runs like this:
as §2

Experiment [6] is described as follows: qHTS RealTime-Glo MT Cell Viability Assay in HEK293 cells - 16 hour (AID 1224872). Note: nearly all actives have a fitted effect of over 50% in size. Note: potency is the fitted concentration of half-maximal effect. In short, it runs like this: as §1
The nature of experiment [7]: qHTS RealTime-Glo MT Cell Viability Assay in HepG2 cells - 8 hour (AID 1224873). Note: nearly all actives have a fitted effect of over 55% in size. Note: potency is the fitted concentration of half-maximal effect. The gist of the method: as §3
A short description of experiment [8]: qHTS RealTime-Glo MT Cell Viability Assay in HEK293 cells - 40 hour (AID 1224874). Note: nearly all actives have a fitted effect of over 50% in size. Note: potency is the fitted concentration of half-maximal effect. As to conditions: RealTime-Glo luminescence; max response: stronger effect = lower value. The gist of the method:
(§4)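 Nonlytic bioluminescent viability monitoring. HEK293 at 600 cells/well with reagent; 5 h settle; compound transfer by pintool; plates held at 37 C and read at set time points.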

Experiment [9] is described as follows: A CellTox Green Cytotoxicity Assay to monitor cytotoxicity in HEK293 cells - 24 hour (AID 1224875). Note: series mostly up to about 77 µM; nearly all actives have a fitted effect of over 45% in size. In short, it runs like this:
as §2

Experiment [10] is described as follows: A CellTox Green Cytotoxicity Assay to monitor cytotoxicity in HepG2 cells - 16 hour (AID 1224876). Note: nearly all actives have a fitted effect of over 45% in size. Note: potency is the fitted concentration of half-maximal effect. The gist of the method:
(§5)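 Real-time, homogeneous cytotoxicity readout: dead-cell DNA staining by CellTox Green in HepG2 monolayers, fluorescence measured at timed intervals up to 40 h of continuous compound exposure.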

Experiment [11] in a line: qHTS RealTime-Glo MT Cell Viability Assay in HepG2 cells - 32 hour (AID 1224877). Note: nearly all actives have a fitted effect of over 55% in size. Note: potency is the fitted concentration of half-maximal effect. The gist of the method: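 qHTS, HepG2, 600 cells/well, RealTime-Glo (NanoLuc + prosubstrate) added with cells; 5 h preincubation; DMSO compound addition; 37 C; luminescence at 0/8/16/24/32/40 h.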
A short description of experiment [12]: A CellTox Green Cytotoxicity Assay to monitor cytotoxicity in HepG2 cells - 24 hour (AID 1224878). Note: nearly all actives have a fitted effect of over 45% in size. Note: potency is the fitted concentration of half-maximal effect. In short, it runs like this: as §5
Experiment [13] in a line: A CellTox Green Cytotoxicity Assay to monitor cytotoxicity in HepG2 cells - 40 hour (AID 1224879). Note: nearly all actives have a fitted effect of over 40% in size. Note: potency is the fitted concentration of half-maximal effect. In short, it runs like this: as §5
The nature of experiment [14]: qHTS RealTime-Glo MT Cell Viability Assay in HEK293 cells - 0 hour (AID 1224880). The gist of the method:
as §4

Experiment [15] is described as follows: A CellTox Green Cytotoxicity Assay to monitor cytotoxicity in HEK293 cells - 32 hour (AID 1224881). Note: nearly all actives have a fitted effect of over 40% in size. Note: potency is the fitted concentration of half-maximal effect. The gist of the method:
as §2

Experiment [16] is described as follows: A CellTox Green Cytotoxicity Assay to monitor cytotoxicity in HepG2 cells - 0 hour (AID 1224882). Note: nearly all actives have a fitted effect of over 35% in size. Note: potency is the fitted concentration of half-maximal effect. In short, it runs like this: as §5
A short description of experiment [17]: A CellTox Green Cytotoxicity Assay to monitor cytotoxicity in HepG2 cells - 32 hour (AID 1224883). Note: nearly all actives have a fitted effect of over 50% in size. Note: potency is the fitted concentration of half-maximal effect. In short, it runs like this: as §5

“And” between values parts separate entries of the source, which are not always exact repeats. Equal values may be shown once. Inconclusive results are not listed. A structure can be active in one record and inactive in another. The source made the active and inactive calls. Unless noted, calls come from the whole dose curve; as a rule, active = well fitted curve in the direction sought with a large enough effect in the repeat runs; inconclusive = weak or mixed curves; inactive = no such curve, though single readings can be large; an effect the other way counts as inactive or inconclusive.

Drawing on PubChem BioAssay (Tox21), this text covers Potency, max response and outcome for twelve molecules.
% is set by controls: 0 for no effect and ±100 for the full control effect.

Consider `COc1ccc(N)cc1`, for which the Potency entry in experiment [1], in experiment [2], in experiment [3], in [4], in experiment [5] and in [6] was “inactive” each time. The Potency entry in experiment [7], in experiment [9], in [11], in [15] and in [16] was “inactive” in each case. Moreover, the max response in experiment [8] was -4.85% (inactive) [middle of 4 runs]. For the same molecule, the Potency entry in experiment [10] is “inactive and 195 nM (active)”; in [12] it was “inactive and 219 nM (active)”; in [13], “inactive and 245 nM (active)”; in experiment [17], “inactive and 245 nM (active)”. Besides, in [14], the molecule was called inactive.
As for `CN(C)[C@@H]1C(=O)C(C(N)=O)=C(O)[C@@]2(O)C(=O)C3=C(O)c4c(O)cccc4[C@@](C)(O)[C@H]3[C@H](O)[C@@H]12`, the Potency entry in experiment [1], in [2], in [3], in [4], in experiment [5] and in [6] was “inactive” in each case. The Potency result in experiment [7], in experiment [9], in [10], in experiment [11], in [12] and in experiment [13] was “inactive” in each case. Also, the Potency entry in experiment [15], in experiment [16] and in [17] was “inactive” each time. For the same molecule, in experiment [8], the max response was 8.46% (inactive) [middle of 4 runs]. For the same molecule, in [14], the outcome was inactive.
As for `CCCCCC[n+]1ccccc1`, the Potency result in experiment [1], in experiment [3], in experiment [4], in experiment [5], in experiment [6] and in [7] was “inactive” throughout. Besides, the Potency entry in experiment [9], in experiment [10], in [11], in experiment [12], in experiment [13] and in [15] was “inactive” throughout. The Potency result in [16] and in [17] was “inactive” each time. Further, the Potency in [8] was 27.8 µM (active) [middle of 5 runs]. In addition, the max response in [8] is -3.16% (inactive). Also, the result in [14] was inactive.
On to `CCCn1cc[n+](C)c1`, for which the Potency result in [1], in [2], in experiment [3], in [5], in experiment [6] and in experiment [7] was “inactive” in each case. Moreover, the Potency result in experiment [9], in experiment [10], in experiment [11], in [12], in experiment [13] and in experiment [15] was “inactive” each time. For the same molecule, the Potency result in experiment [16] and in experiment [17] was “inactive” in each case. The Potency in experiment [4] was 49.4 µM (active) and inactive. For the same molecule, in experiment [8], the max response was 9.61% (inactive) and -4.66% (inactive) and 2.37% (inactive). For the same molecule, the molecule was classed as inactive in experiment [14].
`COP(=O)(OC)OC=C(Cl)Cl`: the Potency result in experiment [1], in experiment [2], in experiment [3], in experiment [4], in [5] and in experiment [6] was “inactive” throughout. Moreover, the Potency result in experiment [7], in experiment [9], in experiment [10], in experiment [11], in [12] and in [13] was “inactive” throughout. Further, the Potency entry in [15], in experiment [16] and in [17] was “inactive” each time. Further, the max response in experiment [8] was 12.8% (inactive) and 2.89% (inactive) and 15.7% (inactive). The result in experiment [14] was inactive.
On to `O=S(=O)(O)O`, for which the Potency result in [1], in [2], in experiment [3], in experiment [4], in [5] and in [6] was “inactive” in each case. In addition, the Potency entry in [7], in [9], in experiment [10], in experiment [11], in [12] and in [13] was “inactive” each time. The Potency result in experiment [15], in experiment [16] and in experiment [17] was “inactive” each time. Moreover, the max response in experiment [8] is -2.52% (inactive) [middle of 6 runs]. Besides, the molecule was called inactive in experiment [14].
Consider `CCCCCCCCCCCCOS(=O)(=O)O`, for which the Potency entry in experiment [1], in experiment [2], in experiment [3], in experiment [4], in experiment [6] and in experiment [7] was “inactive” in each case. Moreover, the Potency entry in experiment [11], in experiment [16] and in [17] was “inactive” each time. Further, the Potency in experiment [10] was 49 µM (active) and inactive; in experiment [12], 49 µM (active) and inactive; in experiment [13] it was 49 µM (active) and inactive. Also, the molecule was classed as inactive in experiment [14].
Regarding `Cc1cc(-c2ccc(N)c(C)c2)ccc1N`, the Potency entry in [1], in experiment [2], in [3], in [4], in experiment [5] and in [6] was “inactive” in each case. For the same molecule, the Potency entry in experiment [7], in experiment [9], in [10], in experiment [11], in experiment [15] and in experiment [16] was “inactive” each time. Moreover, in [8], the max response was -20.5% (inactive) and -19.5% (inactive) and -26% (inactive). In addition, the Potency result in experiment [12] is “inactive and 43.6 µM (active)”; in experiment [13] it was “inactive and 43.6 µM (active)”; in experiment [17], “inactive and 43.6 µM (active)”. Further, the molecule was called inactive in experiment [14].
Regarding `CCCCCCCCCCCCCCCCn1cc[n+](C)c1`, the Potency entry in [3] and in experiment [16] was “inactive” in each case. Moreover, the Potency entry in experiment [4] was “inactive and 39.2 µM (active) and 31 µM (active)”; in [5] it was “inactive and 19.7 µM (active) and 24.6 µM (active)”; in [6], “inactive and 24.8 µM (active) and 24.6 µM (active)”; in [7] it was “inactive and 49.1 µM (active)”; in experiment [8] it was 7.93 µM (active) and 4.4 µM (active) and 2.76 µM (active); in experiment [10], “inactive and 49.4 µM (active) and 39 µM (active)”. Also, the Potency entry is “inactive and 49.4 µM (active) and 34.8 µM (active)” in experiment [11]; “inactive and 44 µM (active) and 24.6 µM (active)” in experiment [12]; “inactive and 19.7 µM (active) and 24.6 µM (active)” in experiment [15]. In addition, the max response in experiment [8] was 12.2% (inactive). Further, the outcome in experiment [14] was inactive.
On to `Cc1cc(Cl)ccc1N`, for which the Potency result in [1], in experiment [2], in experiment [4], in experiment [6], in experiment [7] and in experiment [11] was “inactive” each time. Further, the Potency result in experiment [3] is “inactive and 38.9 µM (active)”; in [5], “inactive and 38.9 µM (active)”; in [10], “inactive and 38.9 µM (active)”; in experiment [12], “inactive and 38.9 µM (active)”; in experiment [13] it was “inactive and 38.9 µM (active)”; in [15], “inactive and 38.9 µM (active)”. For the same molecule, the Potency result in experiment [16] is “inactive and 38.9 µM (active)”; in experiment [17], “inactive and 38.9 µM (active)”. The max response in experiment [8] was 9.86% (inactive) and 3.76% (inactive) and 5.35% (inactive). For the same molecule, the molecule was called inactive in [14].
Regarding `CCC(=O)C(CC(C)N(C)C)(c1ccccc1)c1ccccc1` (centres undefined), the Potency entry in experiment [1], in [3], in experiment [4], in [5], in experiment [6] and in experiment [7] was “inactive” throughout. Further, the Potency result in [9], in experiment [10], in [11], in [15] and in [16] was “inactive” throughout. For the same molecule, the Potency in [2] was 24.4 µM (active); in experiment [8], 24.4 µM (active); in [12] it was 39.1 µM (active) and inactive; in experiment [13] it was 43.8 µM (active) and 48.6 µM (active); in [17], 43.8 µM (active) and 48.6 µM (active) and inactive. Further, in experiment [14], the outcome was inactive.
On to `CCCC[n+]1ccccc1`, for which the Potency entry in [1], in experiment [2], in [3], in experiment [4], in experiment [5] and in [6] was “inactive” throughout. For the same molecule, the Potency result in experiment [7], in [9], in experiment [10], in [11], in [12] and in experiment [13] was “inactive” in each case. Besides, the Potency result in [15], in experiment [16] and in experiment [17] was “inactive” each time. In addition, the molecule was classed as inactive in experiment [14].
